Source: ChEMBL document CHEMBL5308541, “MAIP: An Open-Source Tool to Enrich High-Throughput Screening Output and Identify Novel, Druglike Molecules with Antimalarial Activity” (ACS Med Chem Lett, 2023)
The campaign covered roughly 4,800 compounds. About 420 (8.8%) showed an effect of 50% or more. The sample as a whole holds a higher share of strong results than the screen did.

Test system: Plasmodium falciparum
Assay: Confirmatory screen in NF54 nanoGlo assay, in single point, at 2uM, 72h
Assay type: functional, Erythrocyte
Details: timepoint 72 hour

Row | Compound | % Inhibition
1 | Cc1cc(N2CCC(NCCc3c[nH]cn3)CC2)nc(-c2ccccc2)n1 | 17%
2 | c1ccc2c(Nc3ccc4[nH]cnc4c3)c3ccccc3nc2c1 | 98%
3 | CN1CCN(CCOc2ccccc2CN(C)Cc2cc3cc(F)ccc3[nH]2)CC1 | 87%
4 | CCN1C[C@H](Nc2nc(C)nc3sccc23)[C@@H](OC)C1 | 98%
5 | COCCN1CC[C@H](CNC2CCN(c3ncc4ccc(F)cc4n3)CC2)C1 | 59%
6 | Fc1ccc(-n2cc(CNCCC3CCN(c4ccncc4)CC3)cn2)cc1 | 88%
7 | CCOc1cc2nccc(N3C[C@H]4CN(C)C[C@H]4C3)c2cc1OCC | 98%
8 | CCN1CCC[C@H](Nc2cccc(-n3ccnc3)n2)C1 | 33%
9 | c1ccc2c(CNCCC3CCN(c4ccncc4)CC3)csc2c1 | 77%
10 | Nc1ccnc2ccc(-c3ccc(C(=O)NCC4CCOCC4)cc3)cc12 | 77%
11 | CC1(N2CCC2)CCC(NC[C@H]2CCN(Cc3ccccc3)C2)CC1 (stereo partly specified) | 66%
12 | Cc1c(CN2CCC(O)(Cn3ccnc3)CC2)[nH]c2c(Cl)cccc12 | 96%
13 | C[C@H]1CCCN(CCNC(=O)c2ccc(-c3ccc4c(=O)[nH]ccc4c3)cc2)C1 | 58%
14 | CCNc1nc(C)cc(Nc2ccc(NC(=O)Nc3ccc(F)cc3F)cc2)n1 | 98%
15 | O[C@@H](CNCc1cc2cc(Cl)c(Cl)cc2[nH]1)c1ccc(F)cc1 | 79%
16 | Cc1ccc(-c2cccc3c(C(=O)NCCCN4CCC(N5CCCCC5)CC4)cc(C)nc23)cc1 | 98%
17 | Cc1ccc2[nH]cc(-c3cc(N4CCOCC4)nc(N)n3)c2c1 | 57%
18 | CN1CCC(N(C)C[C@H](Nc2ncnc3ccccc23)c2ccccc2)CC1 | 99%
19 | CCOc1ccc2nc(CN(CC)CC3CCN(C4CCN(C)CC4)CC3)ccc2c1 | 82%
20 | c1cncc(-c2ccc(CNC3CCN(Cc4cccs4)CC3)cc2)c1 | 45%
21 | Brc1cccc(NCCNC2CCN(Cc3cccnc3)CC2)c1 | 36%
22 | O[C@@]1(c2c[nH]nn2)CCN(c2ccnc3cc(Cl)ccc23)C1 | 59%
23 | O[C@H]1CCN(Cc2ccccc2CNc2cccc(-n3ccnc3)n2)C1 | 94%
24 | COc1ccc(-c2cc(C(=O)Nc3ccc(N4CCN5CCCC5C4)cc3)c3c(C)noc3n2)cc1 (stereo unspecified) | 41%
25 | CCC1(NC(=O)c2cc(C)c3ccccc3n2)CCOCC1 | 10%
26 | Cc1cc(NC[C@H](O)COc2ccc(F)cc2)nc2ccccc12 | 76%

Row | Compound | % Inhibition
27 | Nc1ccc(-c2cc(OC(F)(F)F)ccc2O)cn1 | 11%
28 | CN1CCN(CCc2ccc(N[C@H]3CCCN(Cc4ccccc4)C3(C)C)cc2)CC1 | 10%
29 | Cc1ccc2nc(NC[C@H]3CCN(C4CC4)C3)cc(C)c2c1 | 93%
30 | O=C(Nc1cnc2c(c1)COCC2)c1cc2c(OC(F)(F)F)cccc2[nH]1 | 95%
31 | CN1CCN(CC2CCN(c3ccnc4ccccc34)CC2)CC1 | 99%
32 | Cc1cc(N2CCC(NCCCN3CCCc4ccccc43)CC2)nc(N)n1 | 74%
33 | COc1cc2nc(-c3ccc(F)c4cccnc34)nc(N)c2cc1OC | 98%
34 | OC1CN(Cc2cnc(C3CCCCC3)nc2)CCC1Nc1ncccn1 (stereo unspecified) | 1%
35 | COC(=O)c1cn(CCNc2ccnc3cc(Cl)ccc23)cc2c(O)nnc1-2 | 95%
36 | CCOc1cc(C(=O)NC2CCN(CC3CCCC3)CC2)cc(-c2ccccc2)c1OC | 95%
37 | CN1CCN(CCCCNC2CC3CCC(C2)N3Cc2ccccc2)CC1 (stereo unspecified) | 34%
38 | CC1CN(c2ccccc2NC(=O)c2ccc(-c3cnco3)cc2)CC(C)O1 (stereo unspecified) | -6%
39 | COCCN1CC[C@H](CN(C)c2ccnc3cc(Cl)ccc23)C1 | 98%
40 | O=C(NCc1ccc(N2CCNCC2)c(F)c1)c1ccc(-c2noc(C(F)(F)F)n2)cc1 | 57%
41 | Clc1cccc(N2CC[C@H](CNC3CCN(Cc4ccco4)CC3)C2)c1 | 66%
42 | Cc1cc(O)c(Cl)cc1-c1ccc2nccc(N)c2c1 | 90%
43 | CC(C)c1ccc(-c2noc(CCN3CCN(CCCN(C)C)CC3)n2)cc1 | 25%
44 | Cc1cccc(N2CCC(NCc3cc(C)cc(CN4CCN(C)CC4)c3C)CC2)c1 | 61%
45 | CCCC(=O)NC1COCC1Cc1ccncc1 (stereo unspecified) | 83%
46 | Cc1cc(N2CCC(NC3CCCC3Cc3ccc(F)cc3)CC2)nc(N)n1 (stereo unspecified) | 96%
47 | c1ccc(CN2CCC(CCNC[C@@H]3CCCN4CCCC[C@H]34)CC2)cc1 | 61%
48 | CCOc1ccc2nc(N3CCC(N4CCC([C@H](O)c5cccnc5)CC4)CC3)nc(C)c2c1 | 29%
49 | O=C(NCCN1CCCCC1)c1cccc(-c2cnc3ccc(F)cn23)c1 | 26%
50 | COc1ccc2cc(NC(=O)c3cc(-c4c(C)nn(C)c4C)[nH]n3)cnc2c1 | 73%
51 | COc1ccc(CNCc2cc3ccccc3[nH]2)cc1CN(C)C | 59%
52 | CCN(C)CC1CCN(c2nc(NCCOC)nc(N3CCC(CN(C)CC)C3)n2)C1 (stereo unspecified) | 1%

Row | Compound | % Inhibition
53 | CN(c1ccccc1)c1ccc(CN2CCN([C@H]3CCNC3)CC2)cc1 | 54%
54 | Cc1cc(N2CCC(Nc3ccnc4ccncc34)CC2)nc(C)n1 | 9%
55 | COc1ccc2[nH]cc(C3=CCN(c4ccc5nnc(-c6ccccc6F)n5n4)CC3)c2c1 | 51%
56 | CN(CCCn1ccnc1)c1ccnc2cc(Br)ccc12 | 99%
57 | COc1cc2nc(NCC3(N4CCN(C)CC4)CCCC3)cc(C)c2cc1OC | 84%
58 | OC[C@H](CNCc1cc2ccc(F)cc2[nH]1)c1ccccc1Cl | 72%
59 | Cn1cc(-c2cncc(C(=O)NC3CCN(c4cccc(F)c4)CC3)c2)cn1 | 51%
60 | CCNc1cc(C)nc(NCCNC(=O)Nc2cc(F)cc(F)c2)n1 | 76%
61 | Cc1ccc2[nH]c(-c3cc4n(n3)CCN(c3ccnc(N)n3)C4)nc2c1C | 89%
62 | CN(C)CCN1CCC(NC2CCC(O)(c3cccc(Cl)c3)CC2)CC1 (stereo unspecified) | 30%
63 | c1ccc(CCC23CN(Cc4ccccn4)CC2CN(Cc2ccns2)C3)cc1 (stereo unspecified) | 88%
64 | CN(C[C@H](O)COc1ccccc1CN1CCC(c2ccncc2)CC1)C1CCCCC1 | 39%
65 | N[C@H]1CC[C@@H](NC2CCN(c3ccc(F)c(F)c3)CC2)CC1 | 45%
66 | CCc1oc2ccccc2c1CNC[C@H](O)c1ccc(Cl)cc1 | 99%
67 | Clc1ccc2[nH]c3c(c2c1)CCCC3NC1CCN(C2CCOC2)CC1 (stereo unspecified) | 81%
68 | CN1CCC(N2CCC(NC(=O)c3ccc(S(=O)(=O)N(C)C4CCCCC4)cc3)CC2)CC1 | 44%
69 | CN1CCC(Oc2ccc(NC(=O)c3cn4ccnc4s3)cn2)CC1 | 86%
70 | NC(=O)[C@]1(O)CCN(c2ccnc3ccc(Oc4ccccc4)cc23)C1 | 29%
71 | O=C(CCc1nnc(-c2ccc(-c3ccccc3)cc2)o1)NC[C@@H]1CCCN2CCCC[C@H]12 | 56%
72 | CC(C)CCOc1ccc2[nH]c(-c3cc(N4CCC[C@@H]4CS(C)(=O)=O)ccn3)cc2c1 | 99%
73 | Cc1ccc2[nH]c(CNC[C@@H](CO)C3CCC3)cc2c1C | 65%
74 | OC1(c2ccc(Cl)cc2)CCN(C[C@@H]2CCCN3CCCC[C@H]23)CC1 | 73%
75 | O[C@H]1CCN(Cc2cccc(NCc3cn4ccnc4s3)c2)C1 | 38%
76 | CN(C)CCN1CCC(CNCc2ccc3ncccc3c2)CC1 | 5%
77 | Cc1cc(N2CCC(NC3CCNC(c4ccccc4)C3)CC2)nc(C)n1 (stereo unspecified) | 30%
78 | COc1ccc2nc3cc(Cl)ccc3c(O)c2c1 | 57%

Row | Compound | % Inhibition
79 | Cc1ccc2nc(-c3cccc(NC(=O)c4ccc(OC(F)(F)F)c(Cl)c4)c3)[nH]c2n1 | 72%
80 | Nc1nc(NCC2CCN(CCc3ccccc3)CC2)cc([C@H]2C[C@@H](N)C2)n1 | 23%
81 | CN(C)Cc1cccc(CCNCc2csc(-c3ccc(C(F)(F)F)cc3)n2)c1 | 74%
82 | NCC1(O)CCN(c2ccnc3cc(F)c(Cl)cc23)CC1 | 94%
83 | c1cc(CNC2CCN(C[C@H]3CCOC3)CC2)c2cc[nH]c2c1 | -7%
84 | COc1ccccc1-c1csc(C2CCN(CC[C@H]3CCCN3C)CC2)n1 | 26%
85 | Cc1ccccc1CN1CCC(CNc2c3c(nc4ccccc24)CCC3)CC1 | 95%
86 | CN(C)C1(CNc2nc(C(F)(F)F)nc3cc(F)ccc23)CCCCCC1 | 61%
87 | c1cc(CN2CCN(c3cc(N4CCN(Cc5ccncc5)CC4)ncn3)CC2)ccn1 | 0%
88 | Nc1ccnc(-c2cccc3[nH]ccc23)c1 | 6%
89 | COc1ccc2nc(C)cc(NCc3cccc(NC(=O)c4ccco4)c3)c2c1 | 96%
90 | COc1ccc2cc(-c3cc(N)ccn3)[nH]c2c1 | 55%
91 | CCCN(CCN1CCN(CC)CC1)c1nc(-c2ccccn2)nc2c1CCC2 | 6%
92 | Cc1nc(-c2ccccn2)nc(NC2CCN(CC(F)F)CC2)c1C | 35%
93 | Cc1cc(O)c(Cl)cc1-c1cccc2c(N)ccnc12 | 91%
94 | Cc1ccccc1-c1cccc(N2CCC(NCC3CCNCC3)CC2)c1 | 99%
95 | O=C(NCC1CC1)c1cc2c(OCc3ccc(Cl)cc3)cccc2[nH]1 | 57%
96 | CCCc1cccc(CNC2CCN(C3CCN(C)CC3)CC2)c1 | 58%
97 | Cc1nc(N2CCN(C)CC2)cc(N2CCN(S(=O)(=O)c3ccccc3C(F)(F)F)CC2)n1 | 67%
98 | COCCNc1nc(N[C@@H](C)c2ccccc2)c2ccccc2n1 | 63%
99 | NCCCCc1c(-c2cccnc2)[nH]c2c(Cl)cc(Cl)cc12 | 55%
100 | O=C1CN(C(=O)c2ccnc3ccccc23)CCN1Cc1ccccc1F | 53%
101 | CNc1nc(C)c(-c2ccnc(Nc3cccc(S(C)(=O)=O)c3)n2)s1 | 58%
